PTAP TSG101 blk: blocks PTAP/TSG101 interaction to inhibit HIV-1 budding; 340,000 tested, under 10 active; Q99816; Fluorescence polarization, FITC-PTAP peptide / Tsg101 binding; Potency, µM (doses to about 115 µM), for inactives: at the highest dose activity change, negative = inhibition, hits mostly inhibitors; AID 493005; active = well fitted inhibition curve with a large enough effect in the main read-out, with a control signal flat, not every such curve was filed as active; inconclusive = small, poorly fitted or top-dose-only effect, or effect the other way, or a change in a side signal; inactive = no such curve, though single readings can be large or run the other way; note: % of control where 0% means no effect
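Fluorescence polarization binding of Tsg101 binding domain (10 uM final) to FITC-labeled PTAP peptide (50 nM final) in HEPES pH 7.5 buffer with NaCl, Tween 20, EDTA, TCEP. Compounds added before peptide; binding 20 min at RT.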
Anesthetic bind: candidate novel general anesthetic via apoferritin binding | P02791 | apoferritin/1-aminoanthracene competitive binding, fluorescence | Potency, µM (titrated, usually from 77.5 µM), inactives show at the top dose activity change, negative = displacement, most hits filed as inhibitors | 350,000 compounds, 0.074% hits; note: % is set by controls: 0 for no effect and ±100 for the full control effect; nearly all actives have a fitted effect of over 20% in size
Target sequence (P02791 2-175 limits assumed): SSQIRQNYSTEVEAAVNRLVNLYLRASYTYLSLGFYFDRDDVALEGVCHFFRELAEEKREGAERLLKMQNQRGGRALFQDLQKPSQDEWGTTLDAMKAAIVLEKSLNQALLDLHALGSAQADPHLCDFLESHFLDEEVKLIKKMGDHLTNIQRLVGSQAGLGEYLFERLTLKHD
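In PBS, apoferritin at 10 uM is loaded with 1-AMA from a 50% saturated solution. After 10 min of compound exposure at ambient temperature, reduced 535 nm fluorescence indicates probe displacement.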
IDH1 R132H inh: human IDH1 R132H inhibition | O75874 | IDH1-R132H enzyme, NADPH consumption, diaphorase/resazurin fluorescence | Potency, µM (titrated, usually from 76.6 µM), without a hit: top-dose activity change, negative = inhibition, actives largely listed as inhibitors | 390,000 compounds, 0.093% hits; note: % is set by controls: 0 for no effect and ±100 for the full control effect; nearly all actives have a fitted effect of over 65% in size
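IDH1-R132H (0.5 ug/mL dispensed) in pH 7.5 Tris buffer was preincubated 30 min with compound, then given a substrate mix of 0.016 mM NADPH and 2 mM alpha-KG for 80 min at room temperature; remaining NADPH was read by diaphorase/resazurin fluorescence.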
ERG-DNA inh: inhibitors of human ERG Ets domain-DNA interaction; 370,000 compounds, 0.028% hits; P11308; fluorescence polarization, His-ERG Ets domain / labelled DNA; Potency, µM (top dose mostly 76.9 µM), for inactives: at the highest dose FP activity, negative = inhibition, most hits filed as inhibitors; active = well fitted inhibition curve with a large enough effect in the polarisation, with a control signal flat; inconclusive = small, poorly fitted or top-dose-only effect, or effect the other way, or a change in a side signal; inactive = no such curve, though single readings can be large or run the other way; the % refers to the polarisation;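 note: polarization taken with two DNA probes labelled with fluorescein and Texas red; % of control where 0% means no effect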
Target sequence (P11308 whole entry, looked up, the tested form may be a part): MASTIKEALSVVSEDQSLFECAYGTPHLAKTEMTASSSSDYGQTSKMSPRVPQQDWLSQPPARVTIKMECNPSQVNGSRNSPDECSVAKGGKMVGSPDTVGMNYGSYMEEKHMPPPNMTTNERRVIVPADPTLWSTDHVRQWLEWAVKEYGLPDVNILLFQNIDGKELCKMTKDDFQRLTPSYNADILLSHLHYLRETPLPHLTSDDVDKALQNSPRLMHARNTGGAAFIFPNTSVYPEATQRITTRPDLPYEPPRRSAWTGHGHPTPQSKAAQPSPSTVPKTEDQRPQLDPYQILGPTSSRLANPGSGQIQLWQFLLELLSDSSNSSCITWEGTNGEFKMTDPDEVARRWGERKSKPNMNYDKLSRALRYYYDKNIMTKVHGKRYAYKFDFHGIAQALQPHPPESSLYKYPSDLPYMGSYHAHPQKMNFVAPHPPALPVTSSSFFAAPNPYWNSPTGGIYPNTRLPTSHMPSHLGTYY
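His-tagged ERG Ets domain (1 uM in the protein solution; 300mM KCl, 50mM Tris-HCl, 1mM EDTA, 1mM DTT, pH 7.5) received compound, then a probe mix of 5 nM fluorescein-DNA and 100nM Texas-615-DNA. Fluorescence polarization was read for both dyes.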
* hit, by the source's call; i = inactive; u = inconclusive; x = not tested or not shown; [ ] = remark or other dose. Sampled rows, rich in hits. Any-hit rate of the full collection: about 0.18%. Unless noted, calls come from the whole dose curve; as a rule, active = well fitted inhibition curve with a large enough effect; inconclusive = small, poorly fitted or top-dose-only effect; inactive = no such curve, though single readings can be large or run the other way. Potency is the fitted concentration of half-maximal effect.

SMILES | PTAP TSG101 blk | Anesthetic bind | IDH1 R132H inh | ERG-DNA inh
N#CC1(C#N)C(C(N)=O)C1c1ccccc1 (centres undefined) | 0% | 3% | 2% | 7%
O=C(NNC(=S)NC1CCCCC1)c1cccs1 | -2% | -14% | -2% | -6%
Cc1nc(NCCc2ccc(O)cc2)c2nnn(Cc3ccccc3)c2n1 | -10% | 16µM* | 0% | 12%
CN1CC=C2C(C#N)=C(N)C(C#N)(C#N)C(CCc3ccccc3)C2C1 (centres undefined) | u | 29% | 41µM* | -5%
Cc1ccc(S(=O)(=O)N=Nc2c(O)[nH]c3ccccc23)cc1 | 0% | -13% | 46µM* | 5%
CC(C)=CCC/C(C)=C/CNC(=O)C[C@H]1C[C@H](C(=O)N2CCOCC2)[C@@]2(C)c3[nH]c4cc(CCC(=O)N(C)C)ccc4c3CCN2C1=O | -12% | x | -1%[38.3 µM] | -2%
CSc1ncccc1C(=O)Nc1nc2c(C)cccc2s1 | -3% | -2% | -2% | -2%
CN1CC=C2C(C#N)=C(N)C(C#N)(C#N)[C@H](c3cccs3)[C@H]2C1 | u | 10% | 3% | -15%
COc1ccccc1C1(CC(=O)O)CCOC(C(C)C)C1 (centres undefined) | -4% | 1% | 6% | 0%
O=C(Nc1cccnc1)C1(F)C(F)(F)C(F)(F)C(F)(F)C(F)(F)C1(F)F | -7% | 13µM* | 2% | 4%
CC(=O)N[C@@H](CC(=O)O)C(=O)O | u | 9%[29.3 µM] | 11% | 28µM*
Cc1ccc(-c2csc(N3CCC[C@@H]3C(=O)NCCn3c(C(F)(F)F)nc4ccccc43)n2)cc1 | -5% | u | 21% | -1%
COc1ccc(N(C(=O)Cc2cccs2)C(C(=O)NC2CCCC2)c2ccncc2)cc1 (centres undefined) | 1% | -1% | -2% | -5%
CC(=O)[C@]1(O)Cc2c(O)c3c(c(O)c2[C@@H](O[C@H]2C[C@H](N)[C@H](O)[C@H](C)O2)C1)C(=O)c1ccccc1C3=O | u | x | -20% | 3.2µM*
CCCCN(C)C(=O)CS(=O)(=O)Cc1nc(-c2cccc(OC)c2)oc1C | 2% | -10% | -2% | 20µM*
Cc1cccc(Nc2c(O)nc[nH]c2=O)c1 | -2% | x | -5% | u
Cc1ccc(S(=O)(=O)NCc2ccc3c(c2)cc(C)n3C)cc1 | -4% | -8% | -2% | 7.1µM*
COc1cc(C(=O)Nc2ccc3oc(-c4cccnc4)nc3c2)cc(OC)c1OC | 0% | -5% | 1% | -4%
CN(c1ccccc1)c1nc(N2CCCC2)nc(-n2ccnc2)n1 | -3% | -19% | -18% | 3%
O=S(=O)(NCc1ccccc1)c1ccc(NC(=S)NCc2ccco2)cc1 | 1% | 8.9µM* | -5% | 3%
N=c1c(S(=O)(=O)c2ccc(Cl)cc2)cc2c(=O)n3ccccc3nc2n1CC1CCCO1 (centres undefined) | 2% | 5% | 4% | 4%
O=C(O)Cc1csc(Nc2cccc(Cl)c2)n1 | -5% | 10µM* | 6% | 8%
CN1CC(c2ccccc2)C2(SC(=S)N(Cc3ccco3)C2=O)C12C(=O)Nc1ccccc12 (centres undefined) | -2% | u | -1% | -2%
O=C(CNC(=O)c1ccc2c(c1)OCO2)N/N=C(Br)/C=C/c1ccccc1 | -4% | 7.1µM* | 0% | 10%
Cc1ccc(NC(=O)c2nccnc2C(=O)O)cc1C | 0% | -3% | -1% | -25%
SMILES | PTAP TSG101 blk | Anesthetic bind | IDH1 R132H inh | ERG-DNA inh
CSC1=NSC2=NC(=O)/C(=C\c3coc4ccccc4c3=O)C(=N)N12 | 35µM* | 37% | 0% | x
Cc1cc(C)nc(SCC(=O)c2ccc(O)cc2O)n1 | -1% | -10% | 7% | 8%
O=C(Nc1cc(C(F)(F)F)ccc1N1CCOCC1)c1n[nH]c(=O)c2ccccc12 | -5% | -17% | 12µM* | -1%
Cn1cc([N+](=O)[O-])c(C(=O)Nc2ccc(C3CCCCC3)cc2)n1 | 1% | 7.9µM* | 12% | -7%
Cc1ccc(Sc2c(C)nn(C(=O)COc3ccccc3Br)c2C)cc1 | x | 6.3µM* | 0% | 1%
CCOC(=O)C1CCCN(Cc2ccccc2C)C1 (centres undefined) | -5% | -4% | 12% | 9%
O=C(O)COc1ccccc1C(Nc1cccnc1)c1cc(Cl)c2cccnc2c1O (centres undefined) | -9% | 28µM* | u | -2%
O=C(COC(=O)CC1CC2CCC1C2)NC(=O)NCc1ccco1 (centres undefined) | -11% | 13µM* | -5% | -2%
COc1cc(OC)c(-c2c3cc(O)c(=O)cc-3oc3cc(O)c(O)cc23)cc1OC | u | 6% | 12µM* | -158%
O=C(COC(=O)Cc1ccccc1[N+](=O)[O-])NC1CCCC1 | -2% | -7% | 1% | -1%
O=C1S/C(=C\c2ccc(O)c([N+](=O)[O-])c2)C(=O)N1c1ccccc1Cl | -3% | 13µM* | -3% | -3%
COc1cc2c(cc1OC)C(C)N(C(=O)Nc1cc(C)cc(C)c1)CC2 (centres undefined) | 1% | -10% | -3% | -13%
CN(C)c1ccc(NC(=S)c2ccc3ccccc3n2)cc1 | 0% | -3% | 2% | -1%
O=C(Nc1ccc(S(=O)(=O)N2CCCCCC2)cc1)c1[nH]ncc1[N+](=O)[O-] | x | 13µM* | x | x
CC(NC(=O)Cn1c(=O)[nH]c2ccsc2c1=O)C12CC3CC(CC(C3)C1)C2 (centres undefined) | -5% | 14µM* | 2% | -1%
O=[N+]([O-])c1ccccc1-c1ccc(C(=S)N2CCCC2)o1 | 0% | 56µM* | 16% | 0%
COCCNC(=O)CCCCCNS(=O)(=O)c1ccc(C)cc1 | -4% | -8% | 2% | -3%
CCOC(=O)c1cnc2c(OC)cccc2c1N1CCN(c2ccccc2F)CC1 | x | 8.9µM* | -18% | 5%
COc1ccc(C(=O)NCc2ccc3c(c2)cc(C)n3C)cc1 | -3% | -5% | -4% | 32µM*
Nc1nnc(SCc2ccccc2Cl)s1 | -6% | 11µM* | 5% | 2%
COC(=O)c1ccc(NC(=O)C2CCCO2)cc1 (centres undefined) | -3% | -4% | -2% | 1%
COc1ccccc1NCC(=O)c1ccc(Cl)cc1 | -6% | u | 46µM* | 7%
Cc1ccc(OCCCn2ccnc2)cc1C | 6% | 18µM* | 3% | -6%
CCOC(=O)c1cnc2ccc(OCC)cc2c1N1CCN(c2ccccc2OC)CC1 | -5% | -2% | 0% | -3%
CN(C)c1ccc(C=c2c3ccccc3n3c2c2ccccc2[n+]3C)cc1 | -3% | x | 46µM* | x
O=C(COc1ccccc1Br)NC(=O)NC1CCCC1 | -7% | x | -6% | -6%

Bioassay records (PubChem)
